# PubChem BioAssay (Tox21)
# Inconclusive results are not listed. Activity calls are given as the source filed them. Calls follow the shape of the dose curve; as a rule, active = well fitted cell-killing curve with a large enough effect in the repeat runs; inconclusive = weak or mixed curves; inactive = no such curve, though single readings can be large or run the other way.
# Assay: qHTS assay to identify small molecule antagonists of the peroxisome proliferator-activated receptor delta (PPARd) signaling pathway - cell viability counter screen (AID 743213); also: nearly all actives have a fitted effect of over 50% in size
# Details: PPARd-bla HEK293H viability, CellTiter-Glo luminescence, 17 h; series mostly up to 62 µM; viability change, negative = cytotoxic: at the top concentration
# Description: U.S. Tox21 Program National Center for Advancing Translational Sciences [NCATS] NIH Chemical Genomics Center [NCGC] U.S. Environmental Protection Agency [EPA] National Institutes of Environmental Health Sciences [NIEHS] National Toxicology Program [NTP] U.S. Food and Drug Administration [FDA] Tox21 Assay Overview: The peroxisome proliferator-activated receptors (PPARs) are lipid-activated transcription factors of the nuclear receptor superfamily with three distinct subtypes namely PPAR alpha, PPAR delta (PPARd) and PPAR gamma. All these subtypes heterodimerizes with Retinoid X receptor (RXR) and have different physiological functions. […] To identify the compounds that inhibit PPAR-delta signaling, GeneBLAzer PPAR delta UAS-bla HEK293H cell line (Invitrogen, Carlsbad, CA, USA) containing a beta-lactamase reporter gene under the control of an Upstream Activator Sequence (UAS) was used to screen the Tox21 compound library. The cytotoxicity of the Tox21 compound library against the PPARd-bla cell line was tested in parallel by measuring the cell viability using CellTiter-Glo assay (Promega, Madison, WI) in the same wells.
# Tox21 Assay Protocol Summary: PPARd-bla cells were dispensed at 3000 cells/5uL/well in 1536-well black wall/clear bottom plates using a Multidrop Combi (Thermo Fisher Scientific, Waltham, MA) dispenser. After the assay plates were incubated at 37 C and 5% CO2 for 5 h, 23 nL of compounds dissolved in DMSO, positive controls or DMSO only was transferred to the assay plate by a Pintool station (Kalypsys, San Diego, CA), followed by addition of 1ul L165041 (300 nM, final concentration in the wells). The assay plates were incubated at 37 C for 17 h, and then 1 uL of LiveBLAzerTM B/G FRET substrate was added using a Bioraptr Flying Reagent Dispenser (FRD) workstation (Beckman Coulter, Indianapolis, IN, USA). The assay plates were incubated at room temperature for 2 h and fluorescence intensity was measured by an Envision plate reader (PerkinElmer, Shelton, CT). For cell viability readout that measures cytotoxicity, 3 ul/well of CellTiter-Glo reagent was added into the assay plates using a Bioraptr FRD. After 30 min incubation at room temperature, the luminescence intensity in the plates was measured using a ViewLux plate reader (PerkinElmer).
# % is scaled to controls: 0 for no effect and ±100 for the full control effect.
row,SMILES,"viability change, negative = cytotoxic"
1,CCC(C(=O)OCCN1CCOC(c2ccccc2)C1C)c1ccccc1 (stereo not given),-9.55% (inactive)
2,CCC(C)C(C)=O (stereo not given),10.2% (inactive)
3,CCOc1ccccc1OCC1CNCCO1 (stereo not given),1.63% (inactive)
4,CC1CCc2c(N3CCC(O)CC3)c(F)cc3c(=O)c(C(=O)O)cn1c23 (stereo not given),9.22% (inactive)
5,C/C(CC(C)C)=N\O,-1.42% (inactive)
6,C=CCCCC,-6.07% [at 80.4 µM] (inactive)
7,CC(=O)CC(=O)OC(C)(C)C,-3.78% (inactive)
8,CC1=C(O)C(=O)C(C)O1 (stereo not given),0.732% [at 80.4 µM] (inactive)
9,N[C@@H](Cc1ccc(O)cc1)C(=O)O,14.5% [at 13.7 µM] (inactive)
10,CC(CO)(CO)CO,6.27% [at 80.4 µM] (inactive)
11,CCCCCCCCCOC(=O)CCCCC(=O)OCCCCCCC,-3.06% (inactive)
12,Cn1c(=O)c2[nH]c(Br)nc2n(C)c1=O,-1.66% (inactive)
13,Cc1c(C(=O)c2c[nH]n(C)c2=O)ccc(S(C)(=O)=O)c1C1=NOCC1,2.81% [at 28.9 µM] (inactive)
14,O=C1CCC(=O)N1Cl,4.36% (inactive)
15,Cn1nnc2c(C(N)=O)ncn2c1=O,9.52% (inactive)
16,CCOC(CN1CCN(CC(C)C(=O)c2ccccc2)CC1)c1ccccc1 (stereo not given),-0.807% [at 28.9 µM] (inactive)
17,CC(C)Nc1ccccc1,8.28% (inactive)
18,Cn1c(=O)c2c(ncn2CCO)n(C)c1=O,-16.5% (inactive)
19,C=C(C)C1CC=C(C)C(=O)C1 (stereo not given),-1.16% (inactive)
20,CC1=C(C(=O)O)N2C(=O)[C@@H](NC(=O)[C@H](N)C3=CCC=CC3)[C@H]2SC1,-19.6% (inactive)

row,SMILES,"viability change, negative = cytotoxic"
1,OCC(O)CN1CCN(c2ccccc2)CC1 (stereo not given),-1.24% (inactive)
2,CC(=O)OC(C)=O,-25.2% [at 80.4 µM] (inactive)
3,CCCCSCCCC,14% (inactive)
4,CC/C(C)=N\O[Si](C)(O/N=C(\C)CC)O/N=C(\C)CC,-5.85% [at 80.4 µM] (inactive)
5,C/C(=C1\CCOC(=O)S1)N(C=O)Cc1cnc(C)nc1N,0% (inactive)
6,O=C(Cl)c1ccccc1[N+](=O)[O-],4.29% [at 80.4 µM] (inactive)
7,c1ccc2c(CC3=NCCN3)cccc2c1,-1.89% (inactive)
8,CCCCOC(=O)[C@H](C)O,11.3% (inactive)
9,CC(=O)Nc1ccc(OC(=O)c2ccccc2OC(C)=O)cc1,7.95% (inactive)
10,O=C1NC(c2ccccc2)(c2ccccc2)C(=O)N1COP(=O)(O)O,0.858% (inactive)
11,CC(C)OC(=O)CCC(=O)OC(C)C,17.3% (inactive)
12,CC(C)CCOC(=O)c1ccccc1,15.6% (inactive)
13,C=C(C)[C@@H]1CC=C(C)CC1,10.9% (inactive)
14,CC1(C)O[C@H]2CC(=O)OC[C@]23[C@H]2CC[C@@]4(C)[C@H](c5ccoc5)OC(=O)[C@H]5O[C@]54[C@]2(C)C(=O)C[C@@H]13,0.674% (inactive)
15,CCCCCC/C=C/C(=O)OC,3.82% (inactive)
16,CC(C)Cn1cnc2c1c(=O)n(C)c(=O)n2C,21.6% (inactive)
17,COc1cc2c(cc1OC)CN(C(=O)[C@H](C)N[C@@H](CCc1ccccc1)C(=O)O)[C@H](C(=O)O)C2,-8.12% (inactive)
18,CCN(CC)CCN,2.24% (inactive)
19,C=CCSSCCC,-33.5% (inactive)
20,[O]=[Mo](=[O])=[O],8.75% [at 28.9 µM] (inactive)
